Where two headings read alike, the source gives them in different places.
Columns and labels:
Set-up in all cases: species or system human, MV4-11 + K-562 + COLO205 + SK-N-BE2 + OVCAR-8
CDK16 = conditions: read-out: apparent Kd, n = 1
CHEK1 = conditions: read-out: apparent Kd, n = 1
CSNK1D = conditions: read-out: apparent Kd; compound concentrations: 100 nM and 1000 nM (sheet 'Samples'), CATDS: 9.27581508882039E-3; n = 1
MARK3 = conditions: read-out: apparent Kd, compound concentrations: 100 nM and 1000 nM (sheet 'Samples'), n = 1
PRKAG2 = conditions: read-out: apparent Kd, n = 1
RPS6KA4 = conditions: read-out: apparent Kd, compound concentrations: 100 nM and 1000 nM (sheet 'Samples'), n = 1
STK16 = conditions: read-out: apparent Kd, n = 1
STK4 = conditions: read-out: apparent Kd, n = 1
AURKA = conditions: read-out: apparent Kd; compound concentrations:100 nM and 1000 nM (sheet 'Samples'); n = 1
MAPK10 = conditions: read-out: apparent Kd, n = 1
MAPK9 = conditions: read-out: apparent Kd, n = 1
BCR = conditions: read-out: apparent Kd, n = 1
CAMKK2 = conditions: read-out: apparent Kd, n = 1
EPHA4 = conditions: read-out: apparent Kd, n = 1
EPHA5 = conditions: read-out: apparent Kd, n = 1
PIP4K2C = conditions: read-out: apparent Kd, n = 1
PRKACA = conditions: read-out: apparent Kd; compound concentrations:100 nM and 1000 nM (sheet 'Samples'); n = 1
PRKACB = conditions: read-out: apparent Kd; compound concentrations:100 nM and 1000 nM (sheet 'Samples'); n = 1
TNK1 = conditions: read-out: apparent Kd, n = 1
ATM = conditions: read-out: apparent Kd, compound concentrations: 100 nM and 1000 nM (sheet 'Samples'), n = 1
[1] = compound concentrations:100 nM and 1000 nM (sheet 'Samples')

Compound: O=C(O)C(F)(F)F.O=c1[nH]ccc2nc(N[C@@H]3CCNC3)nc(Nc3ccc4c(c3)S(=O)(=O)CC4)c12 [GSK2181306A]
- potency estimated from few doses (CDK16; compound concentrations: 100 nM and 1000 nM (sheet 'Samples'), CATDS: 1.11902252687631E-2): 620 nM
- potency estimated from few doses (CHEK1; compound concentrations: 100 nM and 1000 nM (sheet 'Samples'), CATDS: 1.0862390298074001E-2): 672 nM
- potency estimated from few doses (CSNK1D): 1080 nM
- potency estimated from few doses (MARK3; CATDS: 1.24991581563988E-2): 470 nM
- potency estimated from few doses (PRKAG2; compound concentrations: 100 nM and 1000 nM (sheet 'Samples'), CATDS: 1.2141088500549201E-2): 504 nM
- potency estimated from few doses (RPS6KA4; CATDS: 1.6454900639240402E-2): 258 nM
- potency estimated from few doses (STK16; compound concentrations: 100 nM and 1000 nM (sheet 'Samples'), CATDS: 9.1549687714340792E-3): 1130 nM
- potency estimated from few doses (STK4; compound concentrations: 100 nM and 1000 nM (sheet 'Samples'), CATDS: 2.0109118463760199E-2): 175 nM

Compound: Cc1cccc(Nc2nc(N[C@H]3CCNC3)ncc2C(N)=O)c1.Cl [GSK2197149A]
- potency estimated from few doses (STK4; [1]): 1490 nM

Compound: CC(C)Oc1ccc2c(-c3ccnc(Nc4ccc(N5CCN(C)CC5)cc4)n3)cnn2n1 [GW696155X]
- potency estimated from few doses (AURKA): 602 nM
- potency estimated from few doses (CDK16; [1]): 1910 nM
- potency estimated from few doses (MAPK10; [1]): 1250 nM
- potency estimated from few doses (MAPK9; [1]): 1010 nM
- potency estimated from few doses (STK16; [1]): 39.2 nM

Compound: CS(=O)(=O)CCn1c(=O)c(Oc2ccc(F)cc2F)cc2cnc(NC3CCOCC3)nc21 [RO5027956-000]
- potency estimated from few doses (BCR; [1]): 693 nM
- potency estimated from few doses (CAMKK2; [1]): 1270 nM
- potency estimated from few doses (CHEK1; [1]): 1500 nM
- potency estimated from few doses (EPHA4; [1]): 896 nM
- potency estimated from few doses (EPHA5; [1]): 751 nM
- potency estimated from few doses (MAPK10; [1]): 127 nM
- potency estimated from few doses (MAPK9; [1]): 494 nM
- potency estimated from few doses (PIP4K2C; [1]): 462 nM
- potency estimated from few doses (PRKACA): 2090 nM
- potency estimated from few doses (PRKACB): 977 nM
- potency estimated from few doses (PRKAG2; [1]): 497 nM
- potency estimated from few doses (TNK1; [1]): 487 nM

Compound: Cc1ccccc1-n1ncc(C(=O)c2ccccc2)c1N [RO1151248-000]
- potency estimated from few doses (ATM; CATDS: 4.4938913040114402E-2): 302 nM
- potency estimated from few doses (BCR; compound concentrations: 100 nM and 1000 nM (sheet 'Samples'), CATDS: 2.0148747001584599E-2): 1380 nM
- potency estimated from few doses (CAMKK2; compound concentrations: 100 nM and 1000 nM (sheet 'Samples'), CATDS: 1.8448697661517601E-2): 1790 nM
- potency estimated from few doses (CHEK1; compound concentrations: 100 nM and 1000 nM (sheet 'Samples'), CATDS: 1.9023399407062401E-2): 1630 nM
- potency estimated from few doses (EPHA4; compound concentrations: 100 nM and 1000 nM (sheet 'Samples'), CATDS: 2.34305639617714E-2): 955 nM
- potency estimated from few doses (EPHA5; compound concentrations: 100 nM and 1000 nM (sheet 'Samples'), CATDS: 2.3755462861685599E-2): 926 nM
- potency estimated from few doses (STK16; compound concentrations: 100 nM and 1000 nM (sheet 'Samples'), CATDS: 1.8222125974055099E-2): 1860 nM
- potency estimated from few doses (TNK1; compound concentrations: 100 nM and 1000 nM (sheet 'Samples'), CATDS: 3.5283149780083803E-2): 439 nM

Compound: CCn1c(-c2cccnc2O)nc2cnccc21 [SB-736715]
- potency estimated from few doses (ATM; CATDS: 6.3051453748071404E-2): 146 nM
- potency estimated from few doses (CDK16; compound concentrations: 100 nM and 1000 nM (sheet 'Samples'), CATDS: 1.2342830833646699E-2): 2030 nM
- potency estimated from few doses (MAPK9; compound concentrations: 100 nM and 1000 nM (sheet 'Samples'), CATDS: 1.25360352526476E-2): 1950 nM
- potency estimated from few doses (PIP4K2C; compound concentrations: 100 nM and 1000 nM (sheet 'Samples'), CATDS: 1.9889508399788002E-2): 761 nM
- potency estimated from few doses (PRKAG2; compound concentrations: 100 nM and 1000 nM (sheet 'Samples'), CATDS: 1.6059828940045699E-2): 1130 nM
- potency estimated from few doses (STK16; compound concentrations: 100 nM and 1000 nM (sheet 'Samples'), CATDS: 1.41773006803768E-2): 1460 nM
- potency estimated from few doses (STK4; compound concentrations: 100 nM and 1000 nM (sheet 'Samples'), CATDS: 1.39715497774644E-2): 1510 nM

Compound: FC(F)(F)c1ccc(-c2ncn(CCCN3CCOCC3)c2-c2ccncc2)cc1 [SB-217780]
- potency estimated from few doses (STK4; compound concentrations: 100 nM and 1000 nM (sheet 'Samples'), CATDS: 0.215555066939567): 1540 nM

Compound: COc1cc[nH]c1/C=C1\C(=O)Nc2ccc(F)c(C#CC3(O)CCNCC3)c21.Cl [RO0282986-001]
- potency estimated from few doses (CDK16; compound concentrations: 100 nM and 1000 nM (sheet 'Samples'), CATDS: 3.6317667749827198E-2): 71.4 nM
- potency estimated from few doses (MAPK10; compound concentrations: 100 nM and 1000 nM (sheet 'Samples'), CATDS: 9.5486825617733494E-3): 1600 nM
- potency estimated from few doses (MAPK9; compound concentrations: 100 nM and 1000 nM (sheet 'Samples'), CATDS: 1.5639148944551099E-2): 359 nM
- potency estimated from few doses (MARK3; CATDS: 1.4968914388982501E-2): 398 nM
- potency estimated from few doses (RPS6KA4; CATDS: 2.8007008589504299E-2): 111 nM
- potency estimated from few doses (STK16; compound concentrations: 100 nM and 1000 nM (sheet 'Samples'), CATDS: 1.3388611542508999E-2): 526 nM
- potency estimated from few doses (STK4; compound concentrations: 100 nM and 1000 nM (sheet 'Samples'), CATDS: 1.59534503193824E-2): 343 nM

Reference: article PMC11062922 (Nature Chemical Biology, 2023)
